Experiments:
Test in all cases: log2 ratio of Biotin-Ahx-Ub-VS probe labelling (fragment/DMSO); higher = less target engagement (more negative = stronger competition), active = hit call of the paper (q ≤ 0.05, log2 ratio ≤ -1)
Details in all cases: compound concentration: 200 uM; treatment time: 3 h
USP34 = USP34 (UniProt Q70CQ2)
Outline: (§1)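 Global-median-normalised Spectronaut label-free quantities were compared by unpaired t-test, and values are average log2 ratios of fragment over vehicle. Only proteins with ≥2 unique peptides were used. HEK293T lysate (495 µg per sample) was treated in triplicate with fragment at 200 µM or vehicle for 3 h and then with Biotin-Ahx-Ub-VS at 0.5 µM final for 1 h. Labelled DUBs were then NeutrAvidin-enriched, digested with LysC and trypsin, and run by diaPASEF LC-MS/MS.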

USP36 = target: T1, USP36 (UniProt Q9P275)
T1 sequence (whole entry): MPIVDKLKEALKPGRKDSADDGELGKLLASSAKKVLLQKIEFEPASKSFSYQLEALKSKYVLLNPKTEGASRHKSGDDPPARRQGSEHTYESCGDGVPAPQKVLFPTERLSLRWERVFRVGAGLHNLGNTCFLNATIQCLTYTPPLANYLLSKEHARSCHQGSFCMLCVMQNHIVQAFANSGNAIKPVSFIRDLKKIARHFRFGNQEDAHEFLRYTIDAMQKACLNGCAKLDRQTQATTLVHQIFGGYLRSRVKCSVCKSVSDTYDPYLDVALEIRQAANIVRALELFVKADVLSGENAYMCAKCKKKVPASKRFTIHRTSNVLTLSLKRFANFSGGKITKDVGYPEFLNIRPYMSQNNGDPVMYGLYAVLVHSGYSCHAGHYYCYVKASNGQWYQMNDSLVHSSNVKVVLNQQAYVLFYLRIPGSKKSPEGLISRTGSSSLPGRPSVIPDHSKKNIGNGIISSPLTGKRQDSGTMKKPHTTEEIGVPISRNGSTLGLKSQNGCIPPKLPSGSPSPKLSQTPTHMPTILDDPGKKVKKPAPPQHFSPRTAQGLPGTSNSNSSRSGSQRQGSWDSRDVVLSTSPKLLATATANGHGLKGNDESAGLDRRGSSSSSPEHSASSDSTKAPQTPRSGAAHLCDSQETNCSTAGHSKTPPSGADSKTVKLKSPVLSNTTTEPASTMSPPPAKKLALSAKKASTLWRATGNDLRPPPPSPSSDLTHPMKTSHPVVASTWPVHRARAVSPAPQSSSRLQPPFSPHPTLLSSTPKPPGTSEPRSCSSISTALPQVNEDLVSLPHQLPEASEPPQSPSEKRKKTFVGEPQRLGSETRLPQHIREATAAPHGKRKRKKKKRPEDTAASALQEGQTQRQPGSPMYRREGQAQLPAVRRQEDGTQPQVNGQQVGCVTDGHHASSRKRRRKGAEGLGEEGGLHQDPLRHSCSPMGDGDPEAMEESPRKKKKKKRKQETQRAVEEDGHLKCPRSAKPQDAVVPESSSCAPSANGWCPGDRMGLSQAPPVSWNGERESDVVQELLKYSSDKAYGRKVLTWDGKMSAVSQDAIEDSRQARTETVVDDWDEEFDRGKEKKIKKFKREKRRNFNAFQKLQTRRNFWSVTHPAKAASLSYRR
Outline: as §1

USP38 = target: T2, USP38 (UniProt Q8NB14)
T2 sequence (whole entry): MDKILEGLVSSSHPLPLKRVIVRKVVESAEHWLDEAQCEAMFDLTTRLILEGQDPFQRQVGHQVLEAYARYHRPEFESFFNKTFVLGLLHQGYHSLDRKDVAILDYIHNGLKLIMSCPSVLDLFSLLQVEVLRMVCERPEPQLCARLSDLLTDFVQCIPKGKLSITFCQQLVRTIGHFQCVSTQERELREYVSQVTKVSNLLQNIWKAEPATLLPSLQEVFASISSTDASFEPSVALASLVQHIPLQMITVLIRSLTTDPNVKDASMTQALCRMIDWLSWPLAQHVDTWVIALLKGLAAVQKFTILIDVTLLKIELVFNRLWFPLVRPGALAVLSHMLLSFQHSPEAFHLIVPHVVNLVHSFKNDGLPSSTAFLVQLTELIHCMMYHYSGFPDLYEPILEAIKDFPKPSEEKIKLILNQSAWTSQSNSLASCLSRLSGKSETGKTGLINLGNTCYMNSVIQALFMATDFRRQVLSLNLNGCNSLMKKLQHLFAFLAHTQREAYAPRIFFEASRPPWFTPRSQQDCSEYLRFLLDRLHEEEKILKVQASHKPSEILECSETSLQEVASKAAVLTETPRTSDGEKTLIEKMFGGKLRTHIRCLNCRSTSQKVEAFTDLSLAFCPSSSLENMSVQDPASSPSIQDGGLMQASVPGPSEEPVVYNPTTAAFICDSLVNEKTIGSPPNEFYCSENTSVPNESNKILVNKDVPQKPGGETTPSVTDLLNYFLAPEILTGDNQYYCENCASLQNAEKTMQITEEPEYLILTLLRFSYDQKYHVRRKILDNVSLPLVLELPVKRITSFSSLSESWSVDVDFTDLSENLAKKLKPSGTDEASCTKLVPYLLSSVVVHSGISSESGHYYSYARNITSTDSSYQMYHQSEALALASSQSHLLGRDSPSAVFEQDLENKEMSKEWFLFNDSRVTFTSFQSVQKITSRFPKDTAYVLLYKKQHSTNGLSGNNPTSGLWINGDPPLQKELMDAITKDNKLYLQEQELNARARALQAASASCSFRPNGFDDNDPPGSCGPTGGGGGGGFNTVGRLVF
Outline: as §1

USP39 = target: T3, USP39 (UniProt Q53GS9)
T3 sequence (whole entry): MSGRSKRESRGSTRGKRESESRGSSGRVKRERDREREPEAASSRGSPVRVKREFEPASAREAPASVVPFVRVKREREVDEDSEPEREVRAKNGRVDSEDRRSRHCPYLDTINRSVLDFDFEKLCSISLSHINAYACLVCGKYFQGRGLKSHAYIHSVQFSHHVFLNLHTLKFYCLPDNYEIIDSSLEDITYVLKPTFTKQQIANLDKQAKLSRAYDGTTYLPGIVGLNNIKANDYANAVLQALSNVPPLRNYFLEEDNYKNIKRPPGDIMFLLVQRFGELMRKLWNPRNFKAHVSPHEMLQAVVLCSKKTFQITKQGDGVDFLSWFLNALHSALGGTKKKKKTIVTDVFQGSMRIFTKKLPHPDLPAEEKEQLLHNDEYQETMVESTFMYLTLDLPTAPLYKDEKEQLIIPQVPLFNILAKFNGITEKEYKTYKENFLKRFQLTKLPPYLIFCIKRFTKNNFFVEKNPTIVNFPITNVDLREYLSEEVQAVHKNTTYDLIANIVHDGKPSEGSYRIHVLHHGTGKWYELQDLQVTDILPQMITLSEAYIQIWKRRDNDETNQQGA
Outline: as §1

USP4 = target: T4, USP4 (UniProt Q13107)
T4 sequence (whole entry): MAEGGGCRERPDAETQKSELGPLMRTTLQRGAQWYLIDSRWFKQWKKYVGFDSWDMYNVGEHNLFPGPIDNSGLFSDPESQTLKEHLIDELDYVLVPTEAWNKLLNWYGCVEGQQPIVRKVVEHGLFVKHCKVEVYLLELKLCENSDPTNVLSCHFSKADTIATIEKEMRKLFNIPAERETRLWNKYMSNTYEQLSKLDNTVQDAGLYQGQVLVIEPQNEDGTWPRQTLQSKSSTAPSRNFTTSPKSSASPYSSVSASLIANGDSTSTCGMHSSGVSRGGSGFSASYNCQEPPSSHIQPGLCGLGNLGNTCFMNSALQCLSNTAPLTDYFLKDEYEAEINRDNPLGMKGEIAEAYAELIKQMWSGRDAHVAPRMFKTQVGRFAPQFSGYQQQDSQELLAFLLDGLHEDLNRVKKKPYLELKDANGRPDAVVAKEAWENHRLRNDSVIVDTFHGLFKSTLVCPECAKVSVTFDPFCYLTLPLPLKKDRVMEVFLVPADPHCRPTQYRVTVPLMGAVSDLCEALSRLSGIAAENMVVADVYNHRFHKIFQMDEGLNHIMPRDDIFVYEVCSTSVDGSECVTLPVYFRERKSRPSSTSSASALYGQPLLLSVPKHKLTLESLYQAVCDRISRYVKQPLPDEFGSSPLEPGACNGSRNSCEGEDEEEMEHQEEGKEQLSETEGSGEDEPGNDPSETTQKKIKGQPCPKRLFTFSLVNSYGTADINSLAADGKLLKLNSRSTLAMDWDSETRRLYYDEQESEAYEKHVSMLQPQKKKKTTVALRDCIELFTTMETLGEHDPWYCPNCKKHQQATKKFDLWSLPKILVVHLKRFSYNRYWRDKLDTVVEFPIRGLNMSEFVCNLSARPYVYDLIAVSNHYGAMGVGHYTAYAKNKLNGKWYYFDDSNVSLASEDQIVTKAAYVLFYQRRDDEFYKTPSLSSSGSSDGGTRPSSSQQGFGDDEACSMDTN
Outline: as §1

Measured: log2 ratio of Biotin-Ahx-Ub-VS probe labelling

Sequence of USP34 (Q70CQ2 whole entry, the tested form may be a part): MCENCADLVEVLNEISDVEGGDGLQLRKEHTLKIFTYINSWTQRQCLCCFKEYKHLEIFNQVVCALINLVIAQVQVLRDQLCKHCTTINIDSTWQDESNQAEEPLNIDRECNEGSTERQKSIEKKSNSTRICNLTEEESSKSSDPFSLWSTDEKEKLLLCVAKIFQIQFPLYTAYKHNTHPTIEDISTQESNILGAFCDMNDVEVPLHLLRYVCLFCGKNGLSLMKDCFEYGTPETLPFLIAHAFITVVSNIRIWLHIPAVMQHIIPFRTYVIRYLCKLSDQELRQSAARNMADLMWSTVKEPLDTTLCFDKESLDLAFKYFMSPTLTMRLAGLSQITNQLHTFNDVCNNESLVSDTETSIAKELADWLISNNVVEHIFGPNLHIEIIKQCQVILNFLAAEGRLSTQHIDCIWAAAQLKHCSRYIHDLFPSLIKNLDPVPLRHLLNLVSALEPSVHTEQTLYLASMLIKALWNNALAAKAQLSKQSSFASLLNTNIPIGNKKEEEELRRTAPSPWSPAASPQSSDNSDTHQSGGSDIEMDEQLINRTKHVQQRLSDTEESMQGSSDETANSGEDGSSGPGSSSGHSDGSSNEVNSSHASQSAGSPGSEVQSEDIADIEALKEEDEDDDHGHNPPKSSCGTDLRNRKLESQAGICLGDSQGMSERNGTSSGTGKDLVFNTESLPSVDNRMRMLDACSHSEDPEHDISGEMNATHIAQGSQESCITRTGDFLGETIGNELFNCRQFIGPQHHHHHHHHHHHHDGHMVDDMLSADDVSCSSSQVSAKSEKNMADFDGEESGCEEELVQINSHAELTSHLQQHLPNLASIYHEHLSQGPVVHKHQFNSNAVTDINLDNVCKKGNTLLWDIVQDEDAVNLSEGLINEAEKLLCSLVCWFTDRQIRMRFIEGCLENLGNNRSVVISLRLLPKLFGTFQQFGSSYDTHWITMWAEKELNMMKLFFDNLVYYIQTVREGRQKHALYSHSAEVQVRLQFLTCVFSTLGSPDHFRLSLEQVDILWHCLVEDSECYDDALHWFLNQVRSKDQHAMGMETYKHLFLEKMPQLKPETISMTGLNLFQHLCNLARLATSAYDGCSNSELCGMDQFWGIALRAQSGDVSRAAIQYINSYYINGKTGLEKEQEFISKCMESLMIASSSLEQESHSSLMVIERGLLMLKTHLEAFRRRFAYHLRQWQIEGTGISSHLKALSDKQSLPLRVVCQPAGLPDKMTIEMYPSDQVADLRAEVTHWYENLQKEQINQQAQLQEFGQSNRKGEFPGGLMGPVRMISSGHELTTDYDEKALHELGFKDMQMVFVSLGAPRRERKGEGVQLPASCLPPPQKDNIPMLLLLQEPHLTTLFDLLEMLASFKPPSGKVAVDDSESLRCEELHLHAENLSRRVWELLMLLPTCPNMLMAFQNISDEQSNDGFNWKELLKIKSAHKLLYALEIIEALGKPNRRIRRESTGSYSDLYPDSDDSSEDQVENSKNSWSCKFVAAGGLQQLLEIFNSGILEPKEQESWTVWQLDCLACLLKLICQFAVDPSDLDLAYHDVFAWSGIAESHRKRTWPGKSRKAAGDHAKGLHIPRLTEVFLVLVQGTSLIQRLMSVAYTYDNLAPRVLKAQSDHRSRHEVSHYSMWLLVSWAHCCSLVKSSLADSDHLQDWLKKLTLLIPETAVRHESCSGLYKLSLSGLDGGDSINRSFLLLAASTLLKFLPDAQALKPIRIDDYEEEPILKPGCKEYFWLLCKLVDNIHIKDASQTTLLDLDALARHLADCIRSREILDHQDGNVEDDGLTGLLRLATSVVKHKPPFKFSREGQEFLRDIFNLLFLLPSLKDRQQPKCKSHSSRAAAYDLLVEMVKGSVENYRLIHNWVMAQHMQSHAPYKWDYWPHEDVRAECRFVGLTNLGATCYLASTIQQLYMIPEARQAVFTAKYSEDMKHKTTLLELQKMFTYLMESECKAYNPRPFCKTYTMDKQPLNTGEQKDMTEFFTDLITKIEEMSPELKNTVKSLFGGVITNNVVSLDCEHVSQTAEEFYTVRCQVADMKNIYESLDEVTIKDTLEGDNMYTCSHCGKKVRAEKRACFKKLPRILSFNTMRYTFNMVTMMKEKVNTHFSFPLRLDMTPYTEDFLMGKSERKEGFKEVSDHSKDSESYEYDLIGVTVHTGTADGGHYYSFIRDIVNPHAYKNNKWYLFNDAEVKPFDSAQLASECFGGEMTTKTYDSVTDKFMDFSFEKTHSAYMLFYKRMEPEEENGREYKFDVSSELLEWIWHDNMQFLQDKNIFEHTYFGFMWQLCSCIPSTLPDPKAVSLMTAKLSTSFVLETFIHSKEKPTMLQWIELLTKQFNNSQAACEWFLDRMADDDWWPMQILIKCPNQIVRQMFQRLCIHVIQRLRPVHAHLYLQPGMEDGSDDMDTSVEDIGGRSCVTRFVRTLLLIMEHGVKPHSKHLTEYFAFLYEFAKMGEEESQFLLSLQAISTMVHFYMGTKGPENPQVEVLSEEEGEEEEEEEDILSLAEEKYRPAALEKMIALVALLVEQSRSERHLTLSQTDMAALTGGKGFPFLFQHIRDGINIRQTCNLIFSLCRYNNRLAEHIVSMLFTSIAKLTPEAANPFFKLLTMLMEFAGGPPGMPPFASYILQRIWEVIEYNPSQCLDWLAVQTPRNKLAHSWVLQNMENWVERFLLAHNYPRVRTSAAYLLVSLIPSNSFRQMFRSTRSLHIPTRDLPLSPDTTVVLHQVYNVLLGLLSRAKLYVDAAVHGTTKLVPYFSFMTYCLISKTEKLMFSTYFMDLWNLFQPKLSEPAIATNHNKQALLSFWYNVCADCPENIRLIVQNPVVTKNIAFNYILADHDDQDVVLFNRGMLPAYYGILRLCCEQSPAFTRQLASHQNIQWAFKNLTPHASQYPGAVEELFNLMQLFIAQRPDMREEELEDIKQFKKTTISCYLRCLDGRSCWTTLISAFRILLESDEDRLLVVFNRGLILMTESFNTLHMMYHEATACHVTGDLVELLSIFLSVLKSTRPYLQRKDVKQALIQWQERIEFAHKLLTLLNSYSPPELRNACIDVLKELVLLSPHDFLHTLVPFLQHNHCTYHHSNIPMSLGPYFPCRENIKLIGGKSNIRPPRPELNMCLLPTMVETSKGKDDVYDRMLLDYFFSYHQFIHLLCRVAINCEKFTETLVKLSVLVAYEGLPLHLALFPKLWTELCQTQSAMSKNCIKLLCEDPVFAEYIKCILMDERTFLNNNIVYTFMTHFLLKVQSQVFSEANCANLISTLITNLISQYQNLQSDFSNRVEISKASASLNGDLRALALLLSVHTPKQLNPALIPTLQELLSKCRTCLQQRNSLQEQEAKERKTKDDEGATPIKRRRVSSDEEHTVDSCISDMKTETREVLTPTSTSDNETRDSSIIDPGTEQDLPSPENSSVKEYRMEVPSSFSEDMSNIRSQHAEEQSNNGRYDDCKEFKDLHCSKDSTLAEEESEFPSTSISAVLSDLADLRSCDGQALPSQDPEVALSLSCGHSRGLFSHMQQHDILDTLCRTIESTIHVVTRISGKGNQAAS

O=C(CCl)NCCc1ccc2c(c1)OCCO2
inactive: USP34 -0.523 | USP36 -0.0707 | USP38 -0.0664 | USP39 -0.16 | USP4 -0.295

Reference: the supplement of paper PMC11732987, “Enantioselective OTUD7B fragment discovery through chemoproteomics screening and high-throughput optimisation” (Communications Chemistry, 2025)
